Source: PubChem
Rows were chosen to be rich in hits. Some 3.5% of all compounds tested hit in one or more screens of this group.
FBW7 act – human FBW7 E3 ligase activation, primary screen; AlphaScreen FBW7–phospho-cyclin E peptide binding, activator screen; normalized activity (activation), % at 26.1 µM; 650,000 tested, 0.13% active; in the data active means normalized activity above about 1.9%;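 further: purified mutant Fbw7 with reduced substrate affinity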
TEAD-YAP inh – TEAD-YAP interaction inhibition; HEK-TIYL cells, TEAD-Gal4/YAP UAS-luciferase luminescence; inhibition, % at 9.12 µM; 640,000 tested, 1.4% active; AID 1259422; in the data active means inhibition above about 32%
GPR151 ag – human GPR151 activation; Q8TDV0; AID 1508602; PathHunter beta-arrestin GPR151 cells, luminescence; activation, % at 11.2 µM; 650,000 tested, 1% active; in the data active means activation above about 4.9%
MITF inh – human MITF inhibition, primary screen. O75030. 650,000 tested, 0.91% active. inhibition, % at 2.6 µM. AlphaScreen MITF homodimerization, bead proximity signal. AID 1259374; in the data active means inhibition above about 50%
GPR151 confirm – confirmation of human GPR151 activators. shares compounds with GPR151 ag. GPR151 PathHunter beta-arrestin cells, luminescence, 90 min; % of EA-reagent control over plate median. activation, % at 11.2 µM. 6,700 tested, under 10 active;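 active means mean percent activation across replicates above the confirmation screen cutoff of 4.91%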
GPR119 counter – activates human GPR119 in a GPR151 counter-screen; shares compounds with GPR151 ag; GPR119 PathHunter beta-arrestin cells, luminescence, 90 min; 0 = compound-well median, 100 = enzyme-acceptor control; activation, % at 11.2 µM; 6,700 tested, 0.3% active; AID 1508611;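 active means mean percent activation in the counterscreen above 29.09%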;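 further: counterscreen on off-target GPR119 to flag nonselective hits from the GPR151 activator screen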
Target sequence (Q8TDV5 whole entry, looked up): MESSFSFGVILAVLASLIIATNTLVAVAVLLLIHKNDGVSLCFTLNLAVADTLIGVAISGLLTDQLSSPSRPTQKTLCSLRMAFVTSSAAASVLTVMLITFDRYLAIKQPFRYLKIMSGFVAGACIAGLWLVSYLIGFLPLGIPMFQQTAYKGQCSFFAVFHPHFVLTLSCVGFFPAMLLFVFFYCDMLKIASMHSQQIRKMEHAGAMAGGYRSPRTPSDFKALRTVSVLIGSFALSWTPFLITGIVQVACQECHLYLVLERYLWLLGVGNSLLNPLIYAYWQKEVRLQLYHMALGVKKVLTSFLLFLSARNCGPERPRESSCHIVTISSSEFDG
A number is an active result; n = inactive; x = not tested or not shown.

SMILES | FBW7 act | TEAD-YAP inh | GPR151 ag | MITF inh | GPR151 confirm | GPR119 counter
CSC1=NCCN1C(=O)c1ccccc1[N+](=O)[O-] | n | n | n | n | x | x
O=C(Oc1ccc([N+](=O)[O-])cc1)c1ccc(N2C(=O)C3C4CCC(C4)C3C2=O)cc1 (configuration not stated) | n | n | 7.5 | n | n | n
OC1CCC(Nc2nc(NCc3ccccc3)c3ncn(-c4ccccc4)c3n2)CC1 (configuration not stated) | n | n | n | n | x | x
CCOCCCNC(=O)c1cnn2c(C)c(Cc3ccccc3Br)c(C)nc12 | n | n | 6.0 | n | n | n
C/C(CC(=O)Nc1ccc(N(C)C)cc1)=N\NC(=O)Cc1ccc(-c2ccccc2)cc1 | n | n | n | n | x | x
COc1ccc(CNC(=O)CCCc2nc3ccccc3c(=O)[nH]2)cc1 | n | n | 6.3 | n | n | n
COC(=O)CSc1nnc(-c2ccncc2)n1Cc1ccco1 | n | n | n | n | x | x
OC(CN1CCOCC1)Cn1cnc2c(SCc3ccccc3)ncnc21 (configuration not stated) | n | n | 6.0 | n | n | n
COCCNC(=O)CNS(=O)(=O)c1c(C)c(C)cc(C)c1C | n | n | n | n | x | x
CCOc1ccc(NC(=O)c2nnn(-c3ccccc3OC)c2C)cc1 | n | n | 5.7 | n | n | n
CC1CC(C)CN(C(=O)c2cccc3ccccc23)C1 (configuration not stated) | n | n | n | n | x | x
CC(C)(C)C(=O)Nc1nnc(SCC(=O)NO)s1 | n | n | n | n | x | x
CC(C)CCNC(=O)NC(=O)COC(=O)c1cc2ccccc2oc1=O | n | n | 12 | n | n | n
COc1ccc(C(=O)NCCC(=O)NCC2CCCO2)cc1OC (configuration not stated) | n | n | 5.7 | n | n | n
Cc1noc(C)c1-c1nc(Nc2ccc(N3CCOCC3)cc2)c2ncn(C3CCCCC3)c2n1 | n | n | n | n | x | x
O=C(c1ncoc1-c1cccs1)N1CCN(c2ccccc2F)CC1 | n | n | 5.1 | n | n | n
Cc1cc(NC(=O)CN2CCOCC2)c2ccccc2n1 | n | n | n | n | x | x
CC(C)n1c(Nc2ccc(-n3ccnc3)cc2)nc2c(NCc3cccc(C(F)(F)F)c3)ncnc21 | n | n | n | n | x | x
COC(=O)c1ccc(NC(=O)/C=C/c2ccccc2Cl)cc1 | n | n | 6.1 | n | n | n
O=C(CSc1nc2cc(C(=O)NCCCN3CCOCC3)ccc2c(=O)n1-c1ccc(F)cc1)c1ccccc1 | n | n | n | n | x | x
O=C(O)/C=C\C(=O)NNC(=O)CSc1nc2ccccc2[nH]1 | n | n | n | n | x | x
C/C(=N\NC(=O)COc1ccccc1[N+](=O)[O-])c1ccc(Cl)cc1 | n | n | 7.1 | n | n | n
O=S(=O)(c1cccs1)N1CCN(c2cc(N3CCOCC3)ncn2)CC1 | n | n | n | n | x | x
O=C1C(c2ccc(F)cc2)N(C2CCCC2)C(=O)CN1C1CCCCC1 (configuration not stated) | n | n | n | n | x | x
O=[N+]([O-])c1ccc(C(O)CNCCCN2CCOCC2)cc1 (configuration not stated) | n | n | 7.0 | n | n | n
SMILES | FBW7 act | TEAD-YAP inh | GPR151 ag | MITF inh | GPR151 confirm | GPR119 counter
CC(=O)N1CC(C)Sc2cc(S(=O)(=O)NCc3ccc4c(c3)OCO4)ccc21 (configuration not stated) | n | n | 5.1 | n | n | n
CCOC(=O)C1=C(C)NC(=O)NC1c1ccc([N+](=O)[O-])cc1 (configuration not stated) | n | n | n | n | x | x
COC(C(=O)Nc1c(F)cccc1F)c1ccccc1 (configuration not stated) | n | n | 5.9 | n | n | n
Fc1cc(-c2nc(Nc3ccc(-c4cnco4)cc3)ncc2F)cc(N2CCOCC2)c1 | n | n | n | n | x | x
COc1cccc(CC2(CO)CCN(Cc3cccn3-c3ncccn3)CC2)c1 | n | n | 12 | n | n | n
O=C(CSc1ccc2nnc(-c3ccncc3)n2n1)NCc1ccccc1 | n | n | n | n | x | x
CCOC(=O)c1cc2c(c(CSc3nc4ccccc4c(=O)n3Cc3ccccc3)c1)OCOC2 | n | n | n | n | x | x
COc1cccc(CN2CCNC(=O)C2CC(=O)NCCn2ccnc2C)c1 (configuration not stated) | n | n | n | n | x | x
Cc1ccc(S(=O)(=O)Nc2c(C)cc(Cl)nc2Cl)cc1 | n | n | n | n | x | x
c1ccc(-c2cnn3c(NCc4cccs4)ccnc23)cc1 | n | n | n | n | x | x
CCOc1cc(C(=O)Nc2sccc2C(=O)N2CCOCC2)cc(OCC)c1OCC | n | n | n | n | x | x
COC(=O)c1sc2nc3c(c(-c4cccs4)c2c1N)CCC3 | n | n | n | n | x | x
CC(C)(C)N1CC(CO)OC1c1ccccc1 (configuration not stated) | n | n | 4.9 | n | n | n
Cc1ccccc1C(=O)OC1OC(=O)C(Cl)=C1Nc1cccc(C(=O)O)c1 (configuration not stated) | n | n | n | n | x | x
Cc1n[nH]c(C)c1CCC(=O)N/N=C\c1ccc(C(C)(C)C)cc1 | n | n | n | n | x | x
Cc1sc(NC(=O)CN(C(=O)c2cccs2)C2CCCC2)c(C(N)=O)c1C | n | n | n | n | x | x
Cc1ccc2nc(Cl)c(C3CC(c4ccc(Br)cc4)=NN3S(C)(=O)=O)cc2c1 (configuration not stated) | n | n | 5.1 | n | n | n
O=C(N/N=C/c1ccc(Br)cc1)C1CC(=O)N(c2ccc(F)cc2)C1 (configuration not stated) | n | n | n | n | x | x
COc1ccc(CCN2C(=O)CCC2CCNCc2cccc(C(F)(F)F)c2)cc1 (configuration not stated) | n | n | 12.2 | n | n | n
Nc1c(S(=O)(=O)O)cc(S(=O)(=O)O)c2cccc(O)c12 | n | n | n | n | x | x
COc1ccc(/C(O)=C2/C(=O)C(=O)N(CCCO)C2c2cccc(Cl)c2)cc1F (configuration not stated) | n | n | 6.8 | n | n | n
c1ccc(-n2cnc3c(NCc4cccnc4)nc(N4CCOCC4)nc32)cc1 | n | n | n | n | x | x
CCn1c(=O)c2c(nc3n(CCc4ccccc4)c(C)cn23)n(C)c1=O | n | n | n | n | x | x
COC(=O)c1ccc2c(c1)C1C=CCC1C(c1ccc([N+](=O)[O-])cc1)N2 (configuration not stated) | n | n | n | n | x | x
CN1C(=O)NC(c2ccccc2)C2=C1CN(c1cccc(O)c1)C2=O (configuration not stated) | n | n | n | n | x | x
SMILES | FBW7 act | TEAD-YAP inh | GPR151 ag | MITF inh | GPR151 confirm | GPR119 counter
COc1cccc(N2CC(C(=O)N3CCN(CCn4nc(C)cc4C)CC3)CC2=O)c1 (configuration not stated) | n | n | 8.1 | n | n | n
CC1(C)C(=O)OC(c2ccccc2)C2(CCCC2)C1=O (configuration not stated) | n | n | 6.0 | n | n | n
O=C1NC(NS(=O)(=O)c2ccccc2)(C(F)(F)F)C(=O)N1c1ccc(Cl)cc1 (configuration not stated) | n | n | 5.9 | n | n | n
COc1ccccc1NS(=O)(=O)c1cccc(C(F)(F)F)c1 | n | n | 6.8 | n | n | n
Cc1cccc2c1NC(=O)/C2=C\C(=O)c1cccs1 | n | n | 6.6 | n | n | n
OCC1CCN(C2CCCN(Cc3ccc4nonc4c3)C2)CC1 (configuration not stated) | n | n | 5.9 | n | n | n
